RBX1-CUL1 inh: inhibitors of human ROC1-CUL1 ubiquitin ligase activity; AID 1347404, 2020; inhibition, % at 10 µM; in vitro K48 di-Ub FRET, acceptor:donor ratio, 45 min; hit rate 0.6% among 140,000; in the data active = inhibition above about 25%
Target sequence (P62877 whole entry, looked up): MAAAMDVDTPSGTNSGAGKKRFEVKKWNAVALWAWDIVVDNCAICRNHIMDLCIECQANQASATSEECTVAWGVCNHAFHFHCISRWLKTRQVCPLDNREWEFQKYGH
Target sequence (Q13616 whole entry, looked up): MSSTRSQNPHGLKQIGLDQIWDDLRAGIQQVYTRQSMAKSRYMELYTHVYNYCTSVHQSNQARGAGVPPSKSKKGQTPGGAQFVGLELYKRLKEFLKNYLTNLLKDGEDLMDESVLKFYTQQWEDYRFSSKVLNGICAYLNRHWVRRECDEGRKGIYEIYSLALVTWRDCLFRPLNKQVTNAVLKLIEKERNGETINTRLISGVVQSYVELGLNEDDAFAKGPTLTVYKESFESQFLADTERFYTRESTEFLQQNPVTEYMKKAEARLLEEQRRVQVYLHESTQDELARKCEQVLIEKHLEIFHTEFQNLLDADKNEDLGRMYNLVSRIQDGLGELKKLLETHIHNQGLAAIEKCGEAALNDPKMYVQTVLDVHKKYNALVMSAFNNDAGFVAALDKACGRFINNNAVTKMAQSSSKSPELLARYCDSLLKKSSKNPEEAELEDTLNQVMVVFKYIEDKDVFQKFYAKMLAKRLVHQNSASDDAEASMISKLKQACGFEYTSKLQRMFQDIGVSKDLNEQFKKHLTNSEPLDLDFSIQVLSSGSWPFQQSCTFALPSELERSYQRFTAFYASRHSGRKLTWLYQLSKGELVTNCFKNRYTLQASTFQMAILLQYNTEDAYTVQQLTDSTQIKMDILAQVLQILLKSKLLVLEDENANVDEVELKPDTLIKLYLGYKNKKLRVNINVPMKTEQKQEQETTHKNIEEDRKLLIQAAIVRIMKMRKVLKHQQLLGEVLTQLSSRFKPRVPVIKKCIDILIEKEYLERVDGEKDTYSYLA
Active calls of the source: *. Only a selection was taken, and hits are over-represented in it overall.

SMILES	RBX1-CUL1 inh
O=C(c1ccn(C(=O)c2ccccc2Cl)n1)N1CCCCC1	3.2
CC(=O)Nc1c(C(=O)N2CCN(Cc3ccccc3)CC2)cnn1-c1ccccc1Cl	-1.6
CSC1=N/C(=C\c2cc(Br)ccc2OCC(=O)O)C(=O)S1	49.8*
CC(/C=C1\SC(=S)N(CC(=O)O)C1=O)=C\c1ccccc1	-2.5
CCOc1cc(/C=C2\C(=O)NN(c3ccccc3)C2=O)cc(Br)c1OCCCOc1ccc(Cl)cc1	-15.1
CCc1cccc(C)c1NS(=O)(=O)c1ccccc1	1.0
O=C(CCC1CCCC1)Nc1ccc(Br)cc1	1.2
CCc1cnc(-c2cccc(-c3ccn(Cc4ccncc4)n3)c2)nc1	3.0
O=C1NN(c2ccc(F)cc2)C(=O)/C1=C\c1ccc(F)cc1	-0.8
O=C(NC1=NN(c2c(Cl)cc(Cl)cc2Cl)C(=O)/C1=C/c1ccc(O)cc1)c1cccc([N+](=O)[O-])c1	59.6*
CCN=C1CC=CC=C(C(=O)/C=C/c2ccc(Cl)cc2)C1=O	78.9*
Cc1ccc(/C=C/C(=O)Nc2ccccc2C(N)=O)o1	0.4
CCOc1ccc(/C=C2/C(=O)NN(c3ccc(I)cc3)C2=O)cc1	-2.8
CN1CC=C2C(C#N)C(=N)C(C#N)(C#N)C(c3ccc(Br)s3)C2C1 (stereo not given)	44.8*
O=C1NC(=S)N(c2ccccc2F)C(=O)/C1=C/c1cccn1-c1cccc(C(=O)O)c1	100.9*
O=C1ON=C(c2ccccc2)/C1=C/c1ccc(Br)s1	-5.4
CCCCOC(=O)c1sccc1COc1ccc(Cl)cc1	3.5
CCn1c(SCC(=O)Nc2sc3c(c2C(N)=O)CCCC3)nnc1C(C)NC(=O)c1cccc(C)c1 (stereo not given)	7.5
Cc1ccc(C2=NOC(=O)/C2=C\c2ccc(C)o2)cc1	48.6*
CCCCN=CC1Sc2ccc(OCC)cc2C1=O (stereo not given)	1.9
CCCCCOc1ccc(C2C(C(=O)c3cc4ccccc4o3)C(=O)C(=O)N2c2nc(C)c(C(C)=O)s2)cc1OC (stereo not given)	0.7
O=C(O)c1ccccc1C(=O)c1ccc2c3c(cccc13)CC2	-13.8
O=C1NN(c2ccc(I)cc2)C(=O)/C1=C\c1ccc(-c2cccc(C(=O)O)c2)o1	32.5*
CNCc1ccc(OCc2ccc(Cl)cc2Cl)cc1	-6.1
N=C1S/C(=C\c2ccc(-c3ccccc3C(=O)O)o2)C(=O)N1c1ccc(Cl)cc1Cl	99.7*
SMILES	RBX1-CUL1 inh
CCCn1ncc(CN2CCCC(CO)(CCCc3ccccc3)C2)c1C (stereo not given)	-5.0
CCOC(=O)C(C)SC1=N/C(=C\c2ccccc2)C(=O)N1c1ccccc1 (stereo not given)	-2.1
Cc1c(C(C)NCc2ccc3nonc3c2)cnn1-c1ccccc1 (stereo not given)	0.2
COc1ccc(CNC(=O)CSc2ncc3c(n2)-c2cc(Cl)ccc2N(Cc2ccccc2)S3(=O)=O)cc1	2.5
O=C(NC(=S)Nc1ccc(I)cc1)c1cncc(Br)c1	7.0
CC(=C/c1ccccc1)/C=C1\SC(=S)N(C(C(=O)O)c2ccccc2)C1=O (stereo not given)	104.6*
CNCc1cccc(OCc2ccccc2Cl)c1	-3.8
CC1=NN(c2ccc(C)cc2)C(=O)/C1=C\c1ccc(OC(C)C)cc1	6.9
COc1ccc(NC(=O)CSc2nc(N)nc(SC)c2C#N)cc1OC	-10.9
Cc1cc(C)n(C(=O)c2sc3nc(-c4cccs4)cc(-c4ccccc4)c3c2N)n1	2.2
Cc1ccc(N2C(=O)C(=O)N=C(Cl)C2Cl)cc1 (stereo not given)	5.3
CN(C)c1ccc(NC(=O)c2ccco2)cc1	2.0
Cc1nnc2sc(Cc3cccc(Cl)c3)nn12	1.3
CC(C)(CN1CCOCC1)CN1CCOC(CCc2ccccc2)C1 (stereo not given)	6.3
C=CCNS(=O)(=O)c1c(C)cc(Cl)nc1Cl	0.3
O=C(c1ccc(N2CCCOCC2)nc1)N1CCC(CCn2cccn2)CC1	-11.5
CCOC(=O)C1=C(C)N=c2s/c(=C\c3cc(OC)ccc3OC)c(=O)n2C1c1ccc(OC)cc1 (stereo not given)	3.5
Cc1cccc(-c2cnc(C)nc2C2CCCN(C(=O)c3cccc(F)c3F)C2)c1 (stereo not given)	8.9
Cc1ccc(-c2ccc(/C=C3/SC(=S)NC3=O)o2)c(Br)c1	96.3*
COc1ccc(Cn2nnc3c2C(=O)c2nnn(Cc4ccc(OC)cc4)c2C3=O)cc1	45.1*
CC(=O)N1CCc2cc(S(=O)(=O)NC(CC(C)C)C(=O)NCc3ccccc3)ccc21 (stereo not given)	2.7
CC(=O)c1ccc(NS(=O)(=O)c2cc(-c3cc(C)no3)ccc2C)cc1	9.7
NC(=O)c1ccc(-c2ccc(/C=C3/C(=O)NN(c4ccc(F)cc4)C3=O)o2)cc1	4.8
CN1C(=O)/C(=C\c2ccc(-c3ccccc3C(=O)O)o2)SC1=S	3.7
COc1cccc(C=C2C(=O)c3ccccc3C2=O)c1OC(C)C	-7.5
SMILES	RBX1-CUL1 inh
O=C(c1ccc2c(c1)OCO2)N1CCC(CN2C(=O)c3cccc4cccc(c34)C2=O)CC1	2.6
COc1ccc(/C=C(/S)C(=O)O)cc1	89.3*
CC(C)CCCC1CN(C2CCN(Cc3ccccn3)CC2)CCO1 (stereo not given)	-1.7
COc1cc(/C=C2\C(=O)NN(c3ccc(Br)cc3)C2=O)cc(OC)c1OC	-7.5
Cc1ccc2nc(-c3ccc(N4C(=O)CC(N5CCSCC5)C4=O)cc3)sc2c1 (stereo not given)	5.0
Cc1[nH]n(-c2ccccc2)c(=O)c1C(c1ccc2c(c1)OCO2)c1c(C)[nH]n(-c2ccccc2)c1=O	45.8*
Cn1c(CO)c(Cl)c(=O)n1-c1ccccc1	-1.4
CC(=O)c1ccc2c(c1)C1C=CCC1C(c1cccc(Cl)c1Cl)N2 (stereo not given)	2.2
COc1ccc(C(=O)CSc2nc(-c3ccccc3)c(-c3ccccc3)[nH]2)cc1	4.2
c1csc(-c2ccc(-c3nccs3)cc2)n1	-1.0
CC1=NN(c2ccc(C)cc2)C(=O)/C1=C\c1cccnc1	82.0*
O=C1NC(=S)NC(=O)C1=Cc1ccc(-c2ccccc2Cl)o1	1.2
CCOc1ccc2nc(SCC(=O)Nc3nc(OC)cc(OC)n3)sc2c1	5.4
Cc1ccc(-c2ccc(/C=C3/SC(N4CCOCC4)=NC3=O)o2)c(Br)c1	2.0
CCCc1cc(C(=O)Nc2cc(C)ccc2C)n(C)n1	0.2
CC1=NN(c2ccccc2)C(=O)/C1=C/c1ccccc1OCc1ccccc1C	3.0
CCOc1cc(/C=C2\C(=O)NN(c3ccccc3)C2=O)ccc1OCc1ccccc1C	10.4
CCOC(=O)C1(CCOC)CCN(Cc2cc(OC)c(OC)cc2OC)CC1	0.3
CC1=NN(c2ccc(C(=O)O)cc2)C(=O)/C1=C/c1cc(Br)ccc1OCc1ccccc1	-1.0
CCOc1cccc(N/N=C(/C#N)C(=O)OC)c1	5.3
O=C(O)c1ccc(-c2ccc(-c3nc4sc5c(c4c(=O)[nH]3)CCCCC5)o2)cc1	4.7
O=C(Cc1ccccc1)Nc1nc(-c2ccccc2)c(-c2ccccc2)s1	-1.3
O=C1NN(c2ccc(Cl)c(Cl)c2)C(=O)/C1=C/c1cc(Br)ccc1O	73.2*
CC(C)(C)c1ccc(C(=O)Oc2ccc3c(-c4ccccc4C(=O)O)c4ccc(=O)cc-4oc3c2)cc1	33.4*
Cc1cc(=O)[nH]c(SCC(=O)c2ccc(O)c(O)c2)n1	15.4
O=C1NN(c2ccccc2)C(=O)/C1=C/c1ccccc1	4.8
Cc1ccc(SCCC(=O)Nc2ccccc2C(F)(F)F)cc1	1.9
